Our source for the Percent Effect values is ChEMBL document CHEMBL3988442, “University of Dundee, Small-Polar-MMV Screening Library” (2021).

Common to all, as to design: scale not given: direction of the effect not stated beside the values
For test [1], the target named is Protein translocase subunit SecA (Escherichia coli (strain K12)) (UniProt P10408). Put plainly: Assay to Identify E. coli SecA ATPase Inhibitors. The following applies: 30 µM. It is filed as functional.
The target of test [2] is T1, Ubiquitin-activating enzyme e1, putative (Leishmania donovani (strain BPK282A1)) (UniProt E9BSI1).
T1 sequence (whole entry): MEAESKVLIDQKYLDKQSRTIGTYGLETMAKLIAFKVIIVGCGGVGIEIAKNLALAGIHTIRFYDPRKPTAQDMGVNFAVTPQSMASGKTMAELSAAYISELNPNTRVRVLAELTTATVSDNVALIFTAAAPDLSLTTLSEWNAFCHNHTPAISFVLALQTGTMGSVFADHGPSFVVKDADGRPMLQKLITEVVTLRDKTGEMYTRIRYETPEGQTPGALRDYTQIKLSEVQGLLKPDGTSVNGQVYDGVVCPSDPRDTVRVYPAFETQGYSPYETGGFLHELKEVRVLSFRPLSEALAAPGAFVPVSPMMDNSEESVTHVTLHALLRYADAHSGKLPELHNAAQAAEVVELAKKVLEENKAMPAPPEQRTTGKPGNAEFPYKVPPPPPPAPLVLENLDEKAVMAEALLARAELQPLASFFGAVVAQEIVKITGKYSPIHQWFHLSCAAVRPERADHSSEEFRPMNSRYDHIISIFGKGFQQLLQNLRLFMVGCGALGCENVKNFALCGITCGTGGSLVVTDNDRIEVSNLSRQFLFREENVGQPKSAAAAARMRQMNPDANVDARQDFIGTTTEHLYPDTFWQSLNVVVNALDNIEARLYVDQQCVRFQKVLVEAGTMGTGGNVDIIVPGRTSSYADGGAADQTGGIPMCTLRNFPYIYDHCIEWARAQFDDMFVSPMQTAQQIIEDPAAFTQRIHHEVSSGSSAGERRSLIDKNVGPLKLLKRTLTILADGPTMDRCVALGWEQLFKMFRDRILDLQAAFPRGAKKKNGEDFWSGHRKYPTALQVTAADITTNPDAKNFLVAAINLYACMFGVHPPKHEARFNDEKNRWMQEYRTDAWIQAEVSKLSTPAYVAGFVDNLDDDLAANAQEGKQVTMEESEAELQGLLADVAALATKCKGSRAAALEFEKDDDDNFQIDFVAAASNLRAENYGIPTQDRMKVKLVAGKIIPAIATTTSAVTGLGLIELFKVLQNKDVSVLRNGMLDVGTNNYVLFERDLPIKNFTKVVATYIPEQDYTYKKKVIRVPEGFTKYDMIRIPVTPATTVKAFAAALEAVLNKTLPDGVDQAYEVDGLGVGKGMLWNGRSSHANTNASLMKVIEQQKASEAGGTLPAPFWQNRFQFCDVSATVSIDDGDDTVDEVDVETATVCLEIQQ
Put plainly: Leishmania donovani Ubiquitin Activating Enzyme (LdE1). Type of test: functional. The following applies: 30 µM.

Test [3] deals with AMP-activated protein kinase, AMPK (Homo sapiens) (UniProt P54646+O43741+P54619+Q9UGJ0+Q9Y478+Q13131+Q9UGI9). Put plainly: AMP-dependent Kinase enzyme assay. An in vitro enzyme assay that detects ADP turnover that is directly proportional to AMPK activity. This uses naive AMPK that is activated during the assay with MK-8722. Type of test: functional. The following applies: 30 µM.

Test [4] concerns the target Sialic acid-binding Ig-like lectin 9 (Homo sapiens) (UniProt Q9Y336). The test is described as follows: Hs-Siglec9 ALPHAscreen SOP 20170721. The following applies: 10 µM. A general note: Bead proximity is the source of the signal in Alpha formats.
Another test concerns Trypanosoma cruzi. The test is described as follows: Trypanosoma cruzi phosphomannomutase and mannose-1-phosphate guanylyltransferase assay. It is filed as functional. The following applies: 10 µM.
The target in test [5] is T2, Arginase-2, mitochondrial (Homo sapiens) (UniProt P78540).
T2 sequence (whole entry): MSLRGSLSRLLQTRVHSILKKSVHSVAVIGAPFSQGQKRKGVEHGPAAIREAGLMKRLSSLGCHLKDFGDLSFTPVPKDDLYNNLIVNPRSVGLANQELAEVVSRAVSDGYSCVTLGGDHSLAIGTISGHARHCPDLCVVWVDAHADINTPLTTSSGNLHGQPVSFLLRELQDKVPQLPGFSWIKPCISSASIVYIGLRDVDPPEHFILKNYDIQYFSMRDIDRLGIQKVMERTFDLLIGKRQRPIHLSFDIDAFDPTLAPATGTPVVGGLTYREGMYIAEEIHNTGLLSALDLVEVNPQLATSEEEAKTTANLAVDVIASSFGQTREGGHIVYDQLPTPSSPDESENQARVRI
Put plainly: in vitro enzyme assay to detect the production of urea directly proportional to the activity of Arginase II. Note: in the data most compounds retested in dose-response had high values. Type of test: functional. Particulars: 33.3 µM.

For test [6], the target named is T3, Proteasome subunit beta (Trypanosoma cruzi) (UniProt O96673).
T3 sequence (whole entry): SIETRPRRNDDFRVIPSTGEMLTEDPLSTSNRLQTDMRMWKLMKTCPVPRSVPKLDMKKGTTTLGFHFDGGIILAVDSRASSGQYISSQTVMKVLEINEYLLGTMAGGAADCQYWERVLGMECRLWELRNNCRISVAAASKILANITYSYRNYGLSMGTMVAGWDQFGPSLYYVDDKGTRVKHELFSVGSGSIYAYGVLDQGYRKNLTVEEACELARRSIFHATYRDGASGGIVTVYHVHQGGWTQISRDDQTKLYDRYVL
Put plainly: Trypanosoma cruzi proteasome chymotrypsin-like activity (TcProtChymo) assay. Note: in the data most compounds retested in dose-response had high values. Type of test: functional. Particulars: 9.37 µM.

For a further test, the species on record is Homo sapiens. Put plainly: To identify inhibition of the IFN signalling (Jak-Stat) pathway via expression of an eGFP reporter gene under the control of an IFN-stimulated response element (ISRE) containing MxA promoter. Particulars: 30 µM. Type of test: functional.
Test [7] concerns the target T4, Tyrosyl-tRNA synthetase, putative (Trypanosoma cruzi (strain CL Brener)) (UniProt Q4DSP6).
T4 sequence (whole entry): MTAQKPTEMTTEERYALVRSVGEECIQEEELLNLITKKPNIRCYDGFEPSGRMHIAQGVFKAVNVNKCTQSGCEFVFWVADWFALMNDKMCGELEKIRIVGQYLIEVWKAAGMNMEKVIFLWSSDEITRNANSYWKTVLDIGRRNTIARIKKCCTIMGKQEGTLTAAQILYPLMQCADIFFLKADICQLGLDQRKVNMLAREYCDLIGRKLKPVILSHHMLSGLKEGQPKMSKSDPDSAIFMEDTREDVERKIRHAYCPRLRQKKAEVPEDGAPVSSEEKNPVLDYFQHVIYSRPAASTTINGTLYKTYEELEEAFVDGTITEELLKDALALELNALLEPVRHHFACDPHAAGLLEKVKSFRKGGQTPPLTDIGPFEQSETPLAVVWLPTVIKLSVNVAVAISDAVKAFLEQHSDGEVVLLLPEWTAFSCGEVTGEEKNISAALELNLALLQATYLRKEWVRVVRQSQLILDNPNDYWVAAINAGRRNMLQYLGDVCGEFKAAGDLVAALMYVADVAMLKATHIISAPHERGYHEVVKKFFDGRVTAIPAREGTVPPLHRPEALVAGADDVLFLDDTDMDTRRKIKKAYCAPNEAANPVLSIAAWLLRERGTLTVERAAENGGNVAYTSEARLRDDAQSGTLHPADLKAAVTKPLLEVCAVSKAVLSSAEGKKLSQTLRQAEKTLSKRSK
The test is described as follows: Trypanosoma cruzi tyrosyl tRNA synthetase (TcYRS) _High Tyrosine SOP. Note: in the data most compounds retested in dose-response had high values. Type of test: functional. The following applies: 30 µM.

Test [8] addresses T4, Tyrosyl-tRNA synthetase, putative (Trypanosoma cruzi (strain CL Brener)). Put plainly: Trypanosoma cruzi tyrosyl tRNA synthetase (TcYRS) SOP. Type of test: functional. Particulars: 30 µM.
For test [9], the target named is Chromo domain-containing protein 1 (Saccharomyces cerevisiae (strain ATCC 204508 / S288c) (Baker's yeast)) (UniProt P32657). Put plainly: ScCHD-1 Enzyme Inhibition Assay. Note: in the data most compounds retested in dose-response had high values. It is filed as functional. The following applies: 30 µM.

The structures appear in SMILES notation. For some assays here: Potency and affinity values are given separately.

Chain of Chromo domain-containing protein 1 (Saccharomyces cerevisiae (strain ATCC 204508 / S288c) (Baker's yeast)) (P32657 whole entry, the tested form may be a part): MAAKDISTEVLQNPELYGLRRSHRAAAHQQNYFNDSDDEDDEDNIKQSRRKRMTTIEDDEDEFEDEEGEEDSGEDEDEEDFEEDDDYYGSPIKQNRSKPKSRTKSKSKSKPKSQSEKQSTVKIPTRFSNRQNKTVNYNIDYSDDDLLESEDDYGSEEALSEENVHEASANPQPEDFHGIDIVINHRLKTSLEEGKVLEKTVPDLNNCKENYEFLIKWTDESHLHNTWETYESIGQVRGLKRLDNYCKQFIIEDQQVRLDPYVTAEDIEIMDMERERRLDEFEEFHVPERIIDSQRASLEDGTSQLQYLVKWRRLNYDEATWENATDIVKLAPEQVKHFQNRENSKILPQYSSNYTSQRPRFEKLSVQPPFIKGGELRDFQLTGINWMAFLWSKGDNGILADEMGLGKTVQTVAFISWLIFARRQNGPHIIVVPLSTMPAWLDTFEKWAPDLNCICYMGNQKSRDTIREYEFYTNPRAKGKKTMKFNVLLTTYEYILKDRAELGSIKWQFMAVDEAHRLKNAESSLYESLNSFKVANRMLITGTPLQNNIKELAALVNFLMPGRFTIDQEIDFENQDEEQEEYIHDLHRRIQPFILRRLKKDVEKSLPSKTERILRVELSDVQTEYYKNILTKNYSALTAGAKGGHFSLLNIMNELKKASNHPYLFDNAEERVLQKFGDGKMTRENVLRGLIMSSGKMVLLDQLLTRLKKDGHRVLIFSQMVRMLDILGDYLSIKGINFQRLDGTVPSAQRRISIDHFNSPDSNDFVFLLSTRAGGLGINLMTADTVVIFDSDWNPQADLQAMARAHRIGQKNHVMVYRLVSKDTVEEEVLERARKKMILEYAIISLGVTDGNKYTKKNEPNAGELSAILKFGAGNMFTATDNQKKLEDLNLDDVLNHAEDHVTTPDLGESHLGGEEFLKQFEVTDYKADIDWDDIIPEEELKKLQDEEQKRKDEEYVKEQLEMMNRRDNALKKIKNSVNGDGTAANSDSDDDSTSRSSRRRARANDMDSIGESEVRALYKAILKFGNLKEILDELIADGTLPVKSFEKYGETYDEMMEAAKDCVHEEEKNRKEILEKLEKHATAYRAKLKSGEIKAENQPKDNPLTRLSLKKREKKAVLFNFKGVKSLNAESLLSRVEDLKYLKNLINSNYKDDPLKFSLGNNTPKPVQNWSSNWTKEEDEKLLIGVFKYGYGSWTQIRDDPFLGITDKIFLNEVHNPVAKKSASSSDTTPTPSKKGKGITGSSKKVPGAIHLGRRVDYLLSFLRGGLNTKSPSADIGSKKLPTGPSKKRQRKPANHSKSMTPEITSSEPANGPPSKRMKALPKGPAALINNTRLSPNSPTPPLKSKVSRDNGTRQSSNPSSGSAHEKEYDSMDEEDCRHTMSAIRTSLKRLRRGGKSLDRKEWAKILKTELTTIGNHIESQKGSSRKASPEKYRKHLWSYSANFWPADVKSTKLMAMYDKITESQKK
Chain of Protein translocase subunit SecA (Escherichia coli (strain K12)) (P10408 whole entry): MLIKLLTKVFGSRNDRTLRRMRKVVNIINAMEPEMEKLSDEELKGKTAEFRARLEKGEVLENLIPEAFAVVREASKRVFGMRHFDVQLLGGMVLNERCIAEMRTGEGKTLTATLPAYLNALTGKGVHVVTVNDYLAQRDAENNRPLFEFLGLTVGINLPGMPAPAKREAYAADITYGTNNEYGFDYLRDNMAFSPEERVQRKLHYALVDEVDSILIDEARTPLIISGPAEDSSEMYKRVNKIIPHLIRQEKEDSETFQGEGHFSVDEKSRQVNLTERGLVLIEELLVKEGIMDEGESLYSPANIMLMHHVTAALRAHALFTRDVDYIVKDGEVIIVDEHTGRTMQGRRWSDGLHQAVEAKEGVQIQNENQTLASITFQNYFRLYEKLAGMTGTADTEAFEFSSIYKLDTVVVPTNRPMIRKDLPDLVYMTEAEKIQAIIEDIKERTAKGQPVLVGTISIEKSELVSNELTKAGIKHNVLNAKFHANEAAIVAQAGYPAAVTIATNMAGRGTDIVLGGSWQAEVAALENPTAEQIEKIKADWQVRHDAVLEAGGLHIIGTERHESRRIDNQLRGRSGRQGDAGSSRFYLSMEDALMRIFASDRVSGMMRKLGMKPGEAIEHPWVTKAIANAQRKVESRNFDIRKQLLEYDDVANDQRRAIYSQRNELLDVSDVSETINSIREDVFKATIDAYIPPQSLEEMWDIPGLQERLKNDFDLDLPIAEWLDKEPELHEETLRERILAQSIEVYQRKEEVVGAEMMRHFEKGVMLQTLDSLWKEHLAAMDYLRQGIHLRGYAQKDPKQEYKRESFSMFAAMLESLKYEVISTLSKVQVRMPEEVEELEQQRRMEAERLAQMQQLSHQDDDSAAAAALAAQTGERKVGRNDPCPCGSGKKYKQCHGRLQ
Chain of Sialic acid-binding Ig-like lectin 9 (Homo sapiens) (Q9Y336 whole entry): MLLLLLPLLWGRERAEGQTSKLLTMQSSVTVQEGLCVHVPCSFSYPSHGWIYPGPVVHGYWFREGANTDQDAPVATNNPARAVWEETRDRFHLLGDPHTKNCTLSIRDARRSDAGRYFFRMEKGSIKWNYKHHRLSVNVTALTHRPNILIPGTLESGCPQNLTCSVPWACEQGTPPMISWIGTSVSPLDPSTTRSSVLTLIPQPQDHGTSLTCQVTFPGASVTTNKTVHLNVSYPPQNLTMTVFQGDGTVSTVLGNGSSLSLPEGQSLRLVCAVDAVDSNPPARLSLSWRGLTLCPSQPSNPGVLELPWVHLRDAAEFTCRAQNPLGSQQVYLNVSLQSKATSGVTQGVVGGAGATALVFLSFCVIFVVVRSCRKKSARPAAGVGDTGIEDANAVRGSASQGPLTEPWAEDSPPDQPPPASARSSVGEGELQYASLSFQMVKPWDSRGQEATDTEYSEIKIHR

Turning to `Cc1ccc(CS(=O)(=O)N2CC[C@H]3[C@H]2CCN3C)cc1`, the Percent Effect in test [1] is 1.22%; in test [2], 13.7%; in test [3] it was -1.19%; in [4], 9.36%; in the test on Trypanosoma cruzi it was 6.35%; in test [5], -0.399%. Moreover, the Percent Effect in test [6] is 14.5%; in the test listed under Homo sapiens, -5.72%; in test [7], 6.25%; in test [8] it was 16.1%; in test [9], -5.83%.

Consider `CC(C)OCc1ncn2c1CN(Cc1cccs1)CCC2`, for which the Percent Effect in test [1] is -1.74%; in test [2], -2.7%; in test [3] it was -26.4%; in test [4], 0.954%; in the test with Trypanosoma cruzi, -2.25%; in test [5], -2.23%. In addition, the Percent Effect in test [6] is 9.04%; in the test listed under Homo sapiens, 12.4%; in [7] it was -2.16%; in test [8], 2.56%; in test [9], -2.17%.

`O=S1(=O)CCCN1Cc1coc(-c2cccs2)n1`: the Percent Effect in test [1] was -1.93%; in test [2] it was 15.3%; in test [3], -14.2%; in test [4], 1.81%; in the test with Trypanosoma cruzi, 2.82%; in test [5], 13.2%. For the same compound, the Percent Effect in test [6] is 23.3%; in the test listed under Homo sapiens it was -8.56%; in test [7], 5.26%; in test [8], 12.8%; in test [9], -3.41%.

Turning to `CCn1cc(Br)c(C(=O)NCc2cccnc2)n1`, the Percent Effect was -2.44% in test [1]; 7.79% in test [2]; -1.81% in test [3]; 5.82% in test [4]; 0.885% in the test on Trypanosoma cruzi; -9.65% in [5]. Also, the Percent Effect is 19.3% in test [6]; 3.08% in the test listed under Homo sapiens; 7.53% in test [7]; 16.1% in test [8]; -1.44% in test [9].

On to `CC(C)c1nccn1C1CCCN(C(=O)c2ccc3[nH]nnc3c2)C1` (stereo not given), for which the Percent Effect was -8.55% in test [1]; 7.79% in test [2]; -5.52% in test [3]; -4.53% in test [4]; 9.89% with Trypanosoma cruzi; -1.05% in [5]. Besides, the Percent Effect is 19% in [6]; -2.41% in the test filed under Homo sapiens; 4.76% in test [7]; 11.8% in [8]; -22.9% in test [9].

With `CSc1ccc(S(=O)(=O)N2CCCCC2CCNC(C)=O)cc1` (stereo not given), the Percent Effect is 0.287% in test [1]; 11% in [2]; -3.42% in [3]; 4.24% in [4]; 1.59% in the test with Trypanosoma cruzi; 1.6% in test [5]. Besides, the Percent Effect is 14.8% in test [6]; 9.17% in the test filed under Homo sapiens; 7.29% in test [7]; 16.1% in test [8]; -5.63% in test [9].

Consider `Clc1ccccc1-c1nc(CNCCn2cccn2)cs1`, for which the Percent Effect in test [1] is -1.85%; in test [2], -15.8%; in test [3] it was 2.49%; in test [4] it was -0.874%; with Trypanosoma cruzi, 9.02%; in test [5], 0.383%. Besides, the Percent Effect in test [6] came out at 10.9%; in the test listed under Homo sapiens it was 13.7%; in test [7], 9.31%; in test [8], 17.1%; in test [9], 14.2%.

In the case of `Cc1nn(C)c(N(C)C)c1CNCc1cccnc1-n1cncn1`, the Percent Effect is -3.71% in [1]; 8.86% in test [2]; 1.44% in [3]; 1.22% in test [4]; -4.21% in the test on Trypanosoma cruzi; 3.23% in [5]. For the same compound, the Percent Effect in test [6] is 12.9%; in the test filed under Homo sapiens it was -1.83%; in test [7] it was 7.29%; in test [8] it was 12.7%; in test [9] it was -7.57%.

Consider `CC(C)c1nc(CCNC(=O)NCc2ccnc(N(C)C)c2)cs1`, for which the Percent Effect in test [1] is -3.48%; in test [2], 6.33%; in test [3], 8.79%; in test [4], 4.61%; in the test on Trypanosoma cruzi, -0.103%; in test [5], 5.81%. Further, the Percent Effect was 9.43% in test [6]; 12.5% in the test listed under Homo sapiens; 1.04% in test [7]; 5.06% in [8]; -13% in [9].

`COC(CNC(=O)N1CCC(n2cncn2)CC1)c1ccccc1` (stereo not given): the Percent Effect in test [1] was -0.684%; in test [2] it was -3.8%; in [3], 13.4%; in test [4] it was 3.12%; in the test on Trypanosoma cruzi, -1.13%; in test [5] it was 1.94%. Further, the Percent Effect was 0.686% in [6]; 0.165% in the test filed under Homo sapiens; 2.08% in test [7]; 2.53% in test [8]; -14.3% in [9].
